Assays:
Assay type in all cases: functional
Plasmodium falciparum [1] = experiment: GSK_TCMDC: Inhibition of Plasmodium falciparum 3D7 in whole red blood cells, using parasite LDH activity as an index of growth. Test compounds present at 2uM
Plasmodium falciparum [2] = experiment: GSK_TCMDC: Inhibition of Plasmodium falciparum Dd2 in whole red blood cells, using parasite LDH activity as an index of growth. Test compounds present at 2uM
HepG2 = experiment: GSK_TCMDC: Percent inhibition of human HepG2 cell line. Test compounds present at 10uM.

Row | SMILES | Inhibition (Plasmodium falciparum [1]) | Inhibition (Plasmodium falciparum [2]) | Inhibition (HepG2)
1 | COC(=O)c1cc(C(=O)CN(Cc2ccccc2)C(C)C)ccc1O.Cl | 97% | 0% | 7%
2 | COc1ccc(-c2ccc(NC(=O)c3cccc(Cl)c3)cc2)cc1CN1CCC(O)CC1.O=C(O)C(F)(F)F | 100% | 12% | 15%
3 | Br.CC1(C)NC(N)=NC(=N)N1OCCOc1ccc(Cc2ccccc2)cc1 | 94% | 26% | 62%
4 | CN1CC=C(c2csc3ccc(NC(=O)Nc4ccc(-c5ccncc5)c5ccccc45)cc23)CC1 | 93% | 99% | 20%
5 | COc1ccccc1-c1cccc2c(NC(=O)Nc3ccc4nccc(N5CCN(C)CC5)c4c3)ccnc12 | 94% | 34% | 3%
6 | O=C(NCCCCN1CCC(c2ccc3c(c2OCc2ccccn2)CCCC3)CC1)c1ccc(NC(=O)c2ccc(Cl)cc2)cc1 | 100% | 70% | 31%
7 | Cc1nc2cc(/C=C/C(=O)NC3CCC(CCN4CCc5ccc(C#N)cc5CC4)CC3)ccc2[nH]1.Cl (stereo not drawn) | 88% | 21% | 7%
8 | C[C@H](N[C@H]1CCCc2c1[nH]c1ccc(Br)cc21)c1ccccc1.Cl | 96% | 95% | 58%
9 | Cc1cccc2nc(-c3ccc(-c4cccc(CNCc5ccc(CN)cc5)c4)s3)[nH]c12.O=C(O)C(F)(F)F | 99% | 48% | 11%
10 | COC(=O)c1cccc(CNCc2ccc(-c3ccc(-c4nc5cccc(C)c5[nH]4)s3)cc2)c1.O=C(O)C(F)(F)F | 100% | 64% | 3%
11 | CC(=O)Nc1cc(C(=O)Nc2cccc(-c3csc(-c4nc5ccccc5[nH]4)c3)c2)ccc1C | 94% | 66% | 31%
12 | COc1cc(O)c2c(=O)c(OC)c(-c3cccc(Cl)c3OC3O[C@H](CO)[C@@H](O)[C@H](O)[C@H]3O)oc2c1OC (stereo partly drawn) | 100% | 6% | 16%
13 | CCN(CC)CC(O)c1cc(-c2ccc(OC)cc2)nc2cc(Cl)ccc12.Cl (stereo not drawn) | 99% | 98% | 12%
14 | COc1ccc2c(=NN=CC=Cc3ccccc3)cc(C)[nH]c2c1 | 99% | 56% | 18%
15 | O=C(O)C(F)(F)F.c1cc(-c2ccc(CN3CCN(c4ccncc4)CC3)cc2)cc(-c2nc3ccccc3[nH]2)c1 | 100% | 100% | 61%
16 | O=C(Nc1cccc(-c2cc3ccccc3[nH]2)c1)C1CCN(Cc2ccccc2O)CC1 | 95% | 25% | 34%
17 | Cc1cccc2nc(-c3ccc(-c4ccc(NC(=O)NCc5cccc(F)c5)cc4)cc3)[nH]c12 | 97% | 12% | 46%
18 | O=C1NC(c2ccccc2)C2(CCN(CC(O)COc3cccc4ncccc34)CC2)O1 (stereo not drawn) | 92% | 95% | 5%
19 | O=C(Nc1ccc(S(=O)(=O)N2CCCCC2)cc1)c1cc(-c2cc(Cl)ccc2O)n[nH]1 | 97% | 87% | 36%
20 | COc1cccc2c(N/N=C/c3ccccc3[N+](=O)[O-])cc(C)nc12 | 99% | 32% | 0%
21 | O=C(NCCCCN1CCCC2c3cccc(O)c3CCC21)c1ccc(-c2ccccc2)cc1 (stereo not drawn) | 93% | 4% | 18%

Row | SMILES | Inhibition (Plasmodium falciparum [1]) | Inhibition (Plasmodium falciparum [2]) | Inhibition (HepG2)
22 | CC(CN(C)C)C(=O)Nc1cccc(-c2ccc(-c3nc4cc(C(F)(F)F)ccc4[nH]3)cc2)c1 (stereo not drawn) | 99% | 97% | 26%
23 | COc1ccccc1C1CCN(C2CCC(NC(=O)c3ccc4[nH]c(-c5ccc(C)cc5)nc4c3)CC2)CC1 (stereo not drawn) | 100% | 100% | 100%
24 | CN(C)c1ccc(-c2ccc(C(=O)NC3CCN(Cc4ccc5c(c4)OCCO5)CC3)s2)cc1.O=C(O)C(F)(F)F | 100% | 73% | 36%
25 | CC(C)(C)[C@@H](Nc1ccc(C#N)c2ccccc12)C(=O)NC1(Cc2ccc(O)c(Br)c2)CCCC1 | 84% | 16% | 2%
26 | Cc1cc(OCC(=O)Nc2ccc(-c3nc4ccccc4[nH]3)cc2)cc(C)c1Cl | 99% | 0% | 5%
27 | Cl.Nc1nc(N)c2c(ccc3nn(Cc4cccnc4)cc32)n1 | 96% | 0% | 41%
28 | Cc1cc(NC(c2ccc(Cl)cc2)c2ccc3cccnc3c2O)no1 (stereo not drawn) | 88% | 26% | 50%
29 | Cl.NCC1(c2nc(-c3ccc(Cl)c(O)c3)c(-c3ccncc3)[nH]2)CCCCC1 | 98% | 98% | 48%
30 | O=C(NC1CCCCC1)c1csc(C2CCCN(C(=O)c3ccc(O)c(-c4cccc(C(F)(F)F)c4)c3)C2)n1 (stereo not drawn) | 96% | 85% | 8%
31 | O=C(NCc1ccccc1)Nc1ccc(-c2ccc(-c3nc4cc(C(F)(F)F)ccc4[nH]3)cc2)cc1 | 99% | 23% | 40%
32 | Cc1[nH]c(C)c(-c2ccc(-c3ccc(OCC(F)(F)F)cc3)nc2)c(=O)c1Cl | 94% | 96% | 3%
33 | COc1ccc2nccc(N3CCC(O)(CCNCc4ccc5c(n4)NC(=O)CO5)CC3)c2n1.Cl | 100% | 24% | 18%
34 | COc1ccc2[nH]c(-c3ccccc3)cc(=NN=Cc3ccncc3)c2c1 | 99% | 27% | 14%
35 | Cc1cccc2nc(-c3cccc(-c4ccc(CNCc5ccccc5)cc4)c3)[nH]c12.O=C(O)C(F)(F)F | 99% | 100% | 33%
36 | Cn1c(Nc2cc(C(C)(C)C)on2)nc2cc(Nc3ccnc(Nc4cccc(CS(C)(=O)=O)c4)n3)ccc21 | 99% | 94% | 63%
37 | COc1ccc2ncc(Cl)c(CCN3CC[C@@H](CNCc4cc5c(cn4)OCS5)C3)c2n1.Cl | 99% | 31% | 22%
38 | Cc1cc(Nc2ccccc2)nc(Nc2ccccc2)n1 | 96% | 74% | 0%
39 | COC(=O)[C@@H](NC(=O)[C@H](CC(C)C)Nc1ccc(C#N)c2ccccc12)c1ccc(O)cc1.O=C(O)C(F)(F)F | 98% | 87% | 4%
40 | CC(C)(C)c1ccc(CNC(=O)c2cc(CNC3CCNC3)ccc2O)cc1 (stereo not drawn) | 94% | 1% | 0%
41 | Br.CCCCC(NCC)c1ccc(OCCOc2ccc(C(CCCC)NCC)cc2)cc1 (stereo not drawn) | 100% | 99% | 100%
42 | COC(=O)c1cccc(CNCc2cccc(-c3cccc(-c4nc5cccc(C)c5[nH]4)c3)c2)c1.O=C(O)C(F)(F)F | 100% | 47% | 0%

Row | SMILES | Inhibition (Plasmodium falciparum [1]) | Inhibition (Plasmodium falciparum [2]) | Inhibition (HepG2)
43 | COc1cc2nc(NCC3CCCO3)n3nc(-c4ccccc4)nc3c2cc1OC (stereo not drawn) | 92% | 97% | 0%
44 | CCCCCCN1CCCN(Cc2ccc(C(=O)Nc3cccc(CC)c3)cc2)CC1.O=C(O)C(F)(F)F | 85% | 54% | 31%
45 | O=C1C[C@@H]([S+]([O-])Cc2nccs2)N1CCOCCCCCCc1ccc(Cl)cc1 (stereo partly drawn) | 91% | 0% | 0%
46 | COc1ccc(Nc2ncc(Cl)c(Nc3cccnc3C(N)=O)n2)cc1N1CCN(C)CC1.Cl | 95% | 97% | 77%
47 | Cc1n[nH]c2ccc(-c3cc(OC[C@@H](N)Cc4ccccc4)cnc3-c3ccc(OCc4cccc(F)c4)cc3)cc12.O=C(O)C(F)(F)F | 98% | 59% | 97%
48 | O=C(/C=C/c1ccc(Cl)c(Cl)c1)NCCCCCN1CCC(NC(=O)Nc2ccc(C(F)(F)F)cc2)C1 (stereo not drawn) | 100% | 6% | 11%
49 | Cl.Fc1cc(Cl)ccc1Nc1ccnc(Nc2ccc3cn[nH]c3c2)n1 | 97% | 56% | 8%
50 | CN1CCN(CC(=O)Nc2ccc(-c3ccc(-c4nc5cc(C(F)(F)F)ccc5[nH]4)cc3)cc2)CC1 | 100% | 98% | 43%
51 | COc1ccccc1NC(=O)Nc1cccc(-c2ccc(-c3nc4cc(C(F)(F)F)ccc4[nH]3)cc2)c1 | 100% | 76% | 28%
52 | Cc1ccc(O)cc1Nc1ccnc2cc(-c3csc(CNCCN4CCOCC4)n3)ccc12 | 100% | 99% | 6%
53 | CCc1cn2c3c(cc(C(=O)N[C@@H](Cc4ccccc4)[C@H](O)CNCc4ccc(C)cc4)cc13)N(C)S(=O)(=O)CC2.O=CO | 99% | 98% | 0%
54 | Cc1cccc2nc(-c3cccc(-c4cccc(NC(=O)Cc5ccc[n+]([O-])c5)c4)c3)[nH]c12 | 100% | 99% | 0%
55 | O=C(Nc1cccc(-c2ccc(-c3nc4ccccc4[nH]3)cc2)c1)c1csnn1 | 91% | 21% | 31%
56 | O=C(NC1CCN(c2ccnc3cc(Cl)ccc23)C1)c1ccc(F)cc1F.O=C(O)C(F)(F)F (stereo not drawn) | 100% | 100% | 31%
57 | Cc1ccc(S(=O)(=O)n2cc(-c3ccnc(N)c3)c3cc(Br)cnc32)cc1 | 98% | 31% | 8%
58 | Cc1cccc(OCC(=O)Nc2cccc(NC(=O)COc3cccc(C)c3)n2)c1 | 98% | 30% | 0%
59 | Cc1ccc(CNC(=O)[C@H](CC(C)C)Nc2cc(C)nc(NCC3CCCCC3)n2)cc1.O=C(O)C(F)(F)F | 96% | 44% | 6%
60 | CCCc1cc2c3c(N)nc(N)nc3ccc2n1C(CC)CC | 100% | 73% | 70%
61 | CCN1CCN(CCCCNc2c3ccccc3nc3ccccc23)CC1.Cl | 100% | 0% | 22%

— ChEMBL document CHEMBL1157539, “Thousands of chemical starting points for antimalarial lead identification” (Nature, 2010)
